# In the supplement of paper PMC9694430:
# Structures can show the parent of a compound that is named as a salt.
# Legend:
# Test in all cases: thermal shift delta Tm vs DMSO control; higher = stronger stabilization (binding)
# Details in all cases: 12.5 µM; protein concentration 2 µM
# LOC_OS04G57630-cb004 = tested on: LOC_OS04G57630-cb004
# Outline: (§1)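 Purified, E. coli-expressed rice kinase domain constructs were tested by differential scanning fluorimetry in 96-well plates: 19.5 μl of 2 μM kinase in 100 mM potassium phosphate pH 7.5, 150 mM NaCl, 10% glycerol, 5 × SYPRO Orange, plus compound in DMSO. Fluorescence was read from 25°C to 95°C at 0.05°C/s. Melting temperatures came from Boltzmann fits, and the shift is the triplicate mean relative to protein with DMSO alone.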
# LOC_OS05G07850-cb002 = tested on: LOC_OS05G07850-cb002
# Outline: as §1
# LOC_OS05G16824-cb004 = tested on: LOC_OS05G16824-cb004
# Outline: as §1
# LOC_OS05G28520-cb001 = tested on: LOC_OS05G28520-cb001
# Outline: as §1
# LOC_OS05G30820-cb001 = tested on: LOC_OS05G30820-cb001
# Outline: as §1
# LOC_OS05G43570-cb004 = tested on: LOC_OS05G43570-cb004
# Outline: as §1
# LOC_OS06G16330-cb003 = tested on: LOC_OS06G16330-cb003
# Outline: as §1
# LOC_OS06G22820-cb001 = tested on: T1, LOC_OS06G22820-cb001
# T1 sequence (whole entry): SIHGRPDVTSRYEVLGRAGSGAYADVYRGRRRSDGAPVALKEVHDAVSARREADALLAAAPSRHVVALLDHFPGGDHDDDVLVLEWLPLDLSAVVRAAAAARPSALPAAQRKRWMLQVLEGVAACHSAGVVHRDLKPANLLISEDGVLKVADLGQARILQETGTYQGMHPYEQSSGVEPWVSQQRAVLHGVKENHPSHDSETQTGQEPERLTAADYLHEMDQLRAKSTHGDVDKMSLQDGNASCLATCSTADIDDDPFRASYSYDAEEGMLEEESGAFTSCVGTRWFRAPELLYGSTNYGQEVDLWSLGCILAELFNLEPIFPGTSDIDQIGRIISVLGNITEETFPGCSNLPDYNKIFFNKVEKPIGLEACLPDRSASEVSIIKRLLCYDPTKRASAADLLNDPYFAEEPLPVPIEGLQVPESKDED
# Outline: as §1
# LOC_OS07G06570-cb004 = tested on: LOC_OS07G06570-cb004
# Outline: as §1
# LOC_OS07G07230-cb001 = tested on: LOC_OS07G07230-cb001
# Outline: as §1
# LOC_OS06G16330-cb003, sequence (as listed by the source): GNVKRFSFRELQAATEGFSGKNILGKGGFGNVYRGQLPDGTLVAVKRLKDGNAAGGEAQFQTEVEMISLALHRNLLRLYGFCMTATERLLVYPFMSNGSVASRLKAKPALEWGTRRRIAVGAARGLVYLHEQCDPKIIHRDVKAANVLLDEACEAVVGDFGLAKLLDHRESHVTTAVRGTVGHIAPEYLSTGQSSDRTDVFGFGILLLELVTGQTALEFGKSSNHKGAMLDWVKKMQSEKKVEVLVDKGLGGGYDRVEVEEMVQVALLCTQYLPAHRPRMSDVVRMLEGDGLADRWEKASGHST
SMILES,thermal shift delta Tm (LOC_OS04G57630-cb004),thermal shift delta Tm (LOC_OS05G07850-cb002),thermal shift delta Tm (LOC_OS05G16824-cb004),thermal shift delta Tm (LOC_OS05G28520-cb001),thermal shift delta Tm (LOC_OS05G30820-cb001),thermal shift delta Tm (LOC_OS05G43570-cb004),thermal shift delta Tm (LOC_OS06G16330-cb003),thermal shift delta Tm (LOC_OS06G22820-cb001),thermal shift delta Tm (LOC_OS07G06570-cb004),thermal shift delta Tm (LOC_OS07G07230-cb001)
Cc1cc(C(=O)NOCCO)c(Nc2ccc(I)cc2F)n(C)c1=O,0.11 °C,0.04 °C,-9.58 °C,-0.17 °C,0.7 °C,0.18 °C,-0.11 °C,0.38 °C,1.15 °C,0.15 °C
COc1ccc(Oc2cc(NCCC(F)(F)F)c3ncc(-c4ccc(C(=O)NC5CC5)c(C)c4)n3n2)c(F)c1F,0.38 °C,2.11 °C,-2.18 °C,1.04 °C,0.67 °C,0.63 °C,0.09 °C,0.73 °C,-0.39 °C,1.65 °C
CC(C)c1cnn2c(NCc3ccccc3)cc(NCCCCCCN)nc12,-0.33 °C,-0.23 °C,-2.84 °C,0.27 °C,0.42 °C,0.43 °C,-0.05 °C,0.96 °C,1.35 °C,0.18 °C
CCN(CC)CCCC(C)Nc1nc(C)cc(Nc2ccc3nc(C)cc(N)c3c2)n1 (stereo not given),-0.27 °C,-0.09 °C,-1.91 °C,0.14 °C,0.63 °C,0.55 °C,-0.04 °C,0.19 °C,1.53 °C,0.49 °C
N=C(N)NC(=N)NCCc1ccccc1 [Phenformin HCl],0.25 °C,-0.02 °C,-6.46 °C,0.39 °C,0.48 °C,0.27 °C,-0.35 °C,0.41 °C,0.53 °C,-0.03 °C
O=c1nc(N2CCOCC2)oc2c(-c3cccc4c3sc3ccccc34)cccc12,-0.05 °C,1.07 °C,1.26 °C,-0.27 °C,-0.09 °C,-0.65 °C,-1.74 °C,0.33 °C,0.14 °C,0.66 °C
FC(F)(F)c1ccc(CNc2ccc(Cc3c[nH]c4ncc(Cl)cc34)cn2)cn1 [Pexidartinib (PLX3397)],1.53 °C,8.75 °C,5.17 °C,1.46 °C,0.74 °C,0.8 °C,8.9 °C,0.41 °C,0.14 °C,-0.31 °C
CN1C(=O)[C@@H](NC(=O)c2n[nH]c(Cc3ccccc3)n2)COc2ccccc21,0.41 °C,0.32 °C,2.34 °C,-0.04 °C,0.15 °C,0.36 °C,0.02 °C,0.48 °C,1.77 °C,0.47 °C
